We go through seven compounds from PubChem BioAssay (Tox21).

Each structure is given as a SMILES string. A number with no mark means an inactive call. Records with an inconclusive call do not appear. The source made the active and inactive calls. Unless noted, calls follow the shape of the dose curve; as a rule, active = well fitted curve in the direction sought with a large enough effect in the repeat runs; inconclusive = weak or mixed curves; inactive = no such curve, though single readings can be large; an effect the other way counts as inactive or inconclusive.

A short description of assay [1]: qHTS assay for small molecule agonists of the p53 signaling pathway (AID 651631; calls by dose curve; also: nearly all actives have a fitted effect of over 15% in size; also: potency is read from the fitted curve at half-maximal effect). A digest of the protocol: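 Testing took place in human colorectal HCT-116 cells with stable p53RE-driven beta-lactamase. After 16 h of compound exposure at 37 °C, a FRET substrate was added and fluorescence recorded 2 h later.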
Background: In qHTS, concentration-response curves come from the screen itself.

Assay [2] in a line: qHTS assay for small molecules that induce genotoxicity in human embryonic kidney cells expressing luciferase-tagged ATAD5 (AID 651632). Also: nearly all actives have a fitted effect of over 15% in size. A digest of the protocol: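 DMSO vehicle served as the control. HEK293T reporter cells, 16 hr at 37C, then 30 min Amplite at room temperature; ATAD5 induction is measured as luciferase activity.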
Assay [3] can be described thus: qHTS assay for small molecule agonists of the p53 signaling pathway - cell viability (AID 651633; calls by dose curve; also: nearly all actives have a fitted effect of over 30% in size; also: potency is read from the fitted curve at half-maximal effect). The procedure, abridged:
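Viability counter-read: CellTiter-Glo luminescence (30 min, room temperature) in the same p53RE-bla plates. These plates had been exposed to compounds for 16 h at 37 C.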

Assay [4] in a line: qHTS assay for small molecules that induce genotoxicity in human embryonic kidney cells expressing luciferase-tagged ATAD5 - cell viability (AID 651634; calls by dose curve; also: nearly all actives have a fitted effect of over 25% in size). A digest of the protocol:
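Here HEK293T cells with the ATAD5 luciferase reporter are incubated with test compounds for 15.5 hr, and cytotoxicity is then gauged by measuring protease activity in live cells using fluorescence.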

Assay [5] is described as follows: qHTS assay for small molecule disruptors of the mitochondrial membrane potential - cell viability (AID 720634; calls by dose curve;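 also: human HepG2 liver cancer cells; series mostly up to about 83 µM; nearly all actives have a fitted effect of over 20% in size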). A digest of the protocol:
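Viability of HepG2 cells is scored from ATP content by luminescence; cells are exposed to compound for 1 hr at 37 C and 5% CO2, then dosed with m-MPI dye before the CellTiter-Glo reagent.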

Assay [6] is described as follows: qHTS assay to test for compound auto fluorescence at 590 nm (red) in HepG2 cells (AID 720674). The procedure, abridged:
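1 hr compound incubation on HepG2 cells, 37 C, 5% CO2; plate read ex 540 nm / em 590 nm; intensities reported as Rose Bengal sodium equivalents.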

Assay [7] is described as follows: qHTS assay to test for compound auto fluorescence at 535 nm (green) in HepG2 cells (AID 720675).
Assay [8] can be described thus: qHTS assay to test for compound auto fluorescence at 460 nm (blue) in HEK293 cells (AID 720678). The procedure, abridged:
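Cells were seeded and left to adhere for 4-5 hr at 37C. Compounds were then pin-transferred. After an overnight incubation at 37C under 5% CO2, intrinsic fluorescence at 405/460 nm was measured and referenced to triamterene.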

A short description of assay [9]: qHTS assay to test for compound auto fluorescence at 590 nm (red) in HEK293 cells (AID 720679). A digest of the protocol:
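Each well held 2,000 HEK293 cells in medium containing 10% dialyzed FBS. Following 4-5 hr attachment at 37C, 23 nL test compound or DMSO was added; plates sat overnight, and red fluorescence (540/590nm) was recorded.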

Assay [10] in a line: qHTS assay to test for compound auto fluorescence at 535 nm (green) in HEK293 cells (AID 720680).
Assay [11] is described as follows: qHTS assay to test for compound auto fluorescence at 460 nm (blue) in HEK293 cell free culture (AID 720681). A digest of the protocol: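 Blue fluorescence (Ex 405/Em 460 nm, triamterene-equivalent) was read immediately after pin transfer of compound or DMSO into medium (DMEM, 10% FBS) without cells.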
Assay [12] in a line: qHTS assay to test for compound auto fluorescence at 535 nm (green) in HEK293 cell free culture (AID 720682). The procedure, abridged:
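DMEM + 10% FBS, cell-free; cpd or DMSO pinned in; Ex485/Em535 read; output as fluorescein-equivalent signal.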

Assay [13] is described as follows: qHTS assay to test for compound auto fluorescence at 590 nm (red) in HEK293 cell free culture (AID 720683). A digest of the protocol:
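Red-channel autofluorescence of compounds in culture medium (DMEM, 10% FBS), no cells, measured at 540/590 nm. Rose Bengal sodium is the reference fluorophore for equivalence.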

Assay [14] is described as follows: qHTS assay to test for compound auto fluorescence at 590 nm (red) in HepG2 cell free culture (AID 720684). The procedure, abridged: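 Cell-free; medium MEM + 10% FBS; compound or DMSO added by pintool; read Ex 540/Em 590 nm; Rose Bengal sodium as red reference fluorophore.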
Assay [15] in a line: qHTS assay to test for compound auto fluorescence at 460 nm (blue) in HepG2 cell free culture (AID 720685). The procedure, abridged:
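Cell-free plates of MEM plus 10% FBS received 23 nL compound or DMSO vehicle; blue-channel (405/460 nm) intensity scored against triamterene as reference fluorophore.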

The nature of assay [16]: qHTS assay to test for compound auto fluorescence at 535 nm (green) in HepG2 cell free culture (AID 720686).
Assay [17] can be described thus: qHTS assay to test for compound auto fluorescence at 460 nm (blue) in HepG2 cells (AID 720687). A digest of the protocol: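 Blue-channel autofluorescence (Ex/Em 405/460 nm, triamterene-equivalent) was measured after 1 hr compound exposure at 37 C, 5% CO2. Cells were HepG2, plated overnight at 37 C in MEM plus 10% FBS.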
Assay [18] deals with Glucocorticoid receptor (Homo sapiens) (UniProt P04150). Briefly: qHTS assay to identify small molecule agonists of the glucocorticoid receptor (GR) signaling pathway (AID 720691; active = well fitted activation curve with a large enough effect in the signal ratio in the repeat runs, not every such curve was filed as active; the % refers to the signal ratio). A digest of the protocol: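 Compounds in DMSO, alongside positive controls, were added to GR-bla HeLa reporter cells and incubated 18 h at 37 C; GRE-driven beta-lactamase was detected by fluorescence after 2 h with FRET substrate at room temperature.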

For assay [19] the target is unchanged. Briefly: qHTS assay to identify small molecule antagonists of the glucocorticoid receptor (GR) signaling pathway (AID 720692; active = well fitted inhibition curve with a large enough effect in the signal ratio in the repeat runs, not every such curve was filed as active; the % refers to the signal ratio). A digest of the protocol:
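In a 1536-well cell format, compounds were added 4 h after seeding GR-bla HeLa cells, together with dexamethasone at 5 nM final; reporter activity was measured by FRET-substrate fluorescence following 18 h at 37 C.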

Sequence of Glucocorticoid receptor (Homo sapiens) (P04150 whole entry, looked up): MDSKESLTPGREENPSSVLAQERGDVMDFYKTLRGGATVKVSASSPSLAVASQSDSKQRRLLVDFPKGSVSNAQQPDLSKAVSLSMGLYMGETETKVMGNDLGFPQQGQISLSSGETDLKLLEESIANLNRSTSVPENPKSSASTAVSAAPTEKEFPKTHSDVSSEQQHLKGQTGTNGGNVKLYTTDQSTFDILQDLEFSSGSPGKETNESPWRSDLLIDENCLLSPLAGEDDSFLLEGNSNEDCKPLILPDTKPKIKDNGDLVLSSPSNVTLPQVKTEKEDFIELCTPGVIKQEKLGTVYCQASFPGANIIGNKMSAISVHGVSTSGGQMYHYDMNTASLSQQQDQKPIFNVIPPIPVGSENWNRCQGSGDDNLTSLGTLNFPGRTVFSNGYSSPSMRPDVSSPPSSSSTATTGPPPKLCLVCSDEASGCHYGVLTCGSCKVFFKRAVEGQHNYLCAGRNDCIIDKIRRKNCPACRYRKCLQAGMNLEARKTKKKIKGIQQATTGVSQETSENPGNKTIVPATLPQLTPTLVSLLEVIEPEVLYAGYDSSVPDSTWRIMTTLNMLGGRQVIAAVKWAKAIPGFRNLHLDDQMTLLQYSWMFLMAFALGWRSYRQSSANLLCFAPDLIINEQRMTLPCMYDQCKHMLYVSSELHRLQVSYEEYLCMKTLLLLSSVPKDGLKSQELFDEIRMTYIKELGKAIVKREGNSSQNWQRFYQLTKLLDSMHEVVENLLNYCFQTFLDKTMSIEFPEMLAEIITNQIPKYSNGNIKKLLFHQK

In the case of `CCCCCCCCC=O`, the Potency entry in assay [1], in [2], in assay [3], in [4], in assay [5] and in assay [8] was “inactive” each time. Also, the Potency result in [11], in assay [15], in assay [17], in [18] and in assay [19] was “inactive” throughout. Further, the call in [6], in assay [7], in assay [9], in assay [10], in assay [12] and in [13] was inactive. Also, the call in assay [14] and in assay [16] was inactive.
As to `NC(=O)CCCCC1CCSS1` (centres undefined), the Potency entry in [1], in assay [2], in assay [3], in assay [4], in [5] and in assay [8] was “inactive” each time. Besides, the Potency entry in assay [11], in assay [15], in [17], in assay [18] and in [19] was “inactive” in each case. Also, the outcome in [6], in [7], in [9], in assay [10], in [12] and in assay [13] was inactive. Besides, the compound was called inactive in assay [14] and in assay [16].
Consider `COC(=O)CCCC(=O)O`, for which the Potency entry in assay [1], in [2], in assay [3], in [4], in assay [5] and in assay [8] was “inactive” each time. The Potency entry in [11], in assay [15] and in assay [17] was “inactive” each time. Further, the compound was classed as inactive in assay [6], in assay [7], in assay [9], in [10], in assay [13] and in [14]. In assay [16], the call was inactive.
As for `C[C@H]1O[C@@H](n2cc(F)c(=O)[nH]c2=O)[C@H](O)[C@@H]1O`, the Potency was 21.1 µM (active) in assay [1] and 8.41 µM (active) in assay [3]. For the same compound, the Potency entry in [2], in assay [4], in assay [5], in assay [8], in assay [11] and in [15] was “inactive” each time. Besides, the Potency result in assay [17], in assay [18] and in assay [19] was “inactive” throughout. Also, the outcome in assay [6], in [7], in assay [9], in assay [10], in assay [13] and in assay [14] was inactive. Moreover, in assay [16], the call was inactive.
For the compound `N#CCN(CC#N)CCN(CC#N)CC#N`, the Potency result in assay [1], in assay [2], in [3], in assay [4], in assay [5] and in assay [8] was “inactive” each time. Moreover, the Potency result in assay [11], in assay [15], in [17], in assay [18] and in [19] was “inactive” throughout. The result in assay [6], in assay [7], in [9], in assay [10], in assay [12] and in assay [13] was inactive. Also, the outcome in assay [14] and in [16] was inactive.
On to `OCC(O)[C@@H](O)[C@H](O)[C@H](O)CO[C@H]1O[C@H](CO)[C@@H](O)[C@H](O)[C@H]1O` (some centres undefined), for which the Potency result in [1], in assay [2], in assay [3], in assay [4], in assay [5] and in assay [8] was “inactive” each time. Moreover, the Potency result in assay [11], in [15], in assay [17] and in assay [19] was “inactive” in each case. Further, the outcome in assay [6], in [7], in [9], in assay [10], in [12] and in assay [13] was inactive. The outcome in assay [14] and in [16] was inactive.
Turning to `c1ccc(SCCSc2ccccc2)cc1`, the Potency entry in assay [1], in assay [3], in assay [4], in assay [5], in assay [8] and in assay [11] was “inactive” each time. In addition, the Potency result in assay [15] and in [17] was “inactive” each time. Also, the compound was classed as inactive in assay [6], in [7], in assay [9], in assay [10], in [13] and in assay [14]. For the same compound, in assay [16], the compound was classed as inactive.
